MRP reversal – MRP-mediated drug resistance reversal | differential viability (reversal), % at 10 µM | H69AR cells + 2 uM doxorubicin, CellTiter-Glo, 72 h | 85,000 compounds, 0.04% hits;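 active means viability drop by adding the cancer drug above about 55%, with treated viability meeting a 40% cutoff, limit read from the data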;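 further: viability without doxorubicin minus viability with 2 µM doxorubicin for each compound; larger differential means the compound sensitizes cells more to doxorubicin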
MRP1 act – MRP-1 activation; H69AR cells + doxorubicin, viability rescue, CellTiter-Glo; viability increase, % at 10 µM; 140,000 compounds, 0.61% hits; AID 799;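 active means viability gain under doxorubicin at or above a set limit, the compound median plus 3 SD, cut at about 4.7% in these data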;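 further: MRP-1 overexpressing cells given doxorubicin 25 µM after compound pretreatment; 18-22 h compound pretreatment then 72 h with doxorubicin before readout; 0% = doxorubicin-only wells and 100% = vehicle-treated cells without doxorubicin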
DAT uptake mod – human DAT dopamine uptake with cocaine, either direction | LLC-PK1 hDAT cells, [14C]-dopamine uptake with cocaine IC80; actives deviate in either direction | B-score at 10 µM | 110,000 compounds, 1.3% hits | AID 449768;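 active means Z score or B-score, a plate-position-corrected score, falls beyond the plate's 99.7% confidence bounds, in either direction; inactive means both scores lie inside the 99.7% bounds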;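 further: scored against the spread of the other compound wells on the same plate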
Target sequence (Q01959 whole entry, looked up): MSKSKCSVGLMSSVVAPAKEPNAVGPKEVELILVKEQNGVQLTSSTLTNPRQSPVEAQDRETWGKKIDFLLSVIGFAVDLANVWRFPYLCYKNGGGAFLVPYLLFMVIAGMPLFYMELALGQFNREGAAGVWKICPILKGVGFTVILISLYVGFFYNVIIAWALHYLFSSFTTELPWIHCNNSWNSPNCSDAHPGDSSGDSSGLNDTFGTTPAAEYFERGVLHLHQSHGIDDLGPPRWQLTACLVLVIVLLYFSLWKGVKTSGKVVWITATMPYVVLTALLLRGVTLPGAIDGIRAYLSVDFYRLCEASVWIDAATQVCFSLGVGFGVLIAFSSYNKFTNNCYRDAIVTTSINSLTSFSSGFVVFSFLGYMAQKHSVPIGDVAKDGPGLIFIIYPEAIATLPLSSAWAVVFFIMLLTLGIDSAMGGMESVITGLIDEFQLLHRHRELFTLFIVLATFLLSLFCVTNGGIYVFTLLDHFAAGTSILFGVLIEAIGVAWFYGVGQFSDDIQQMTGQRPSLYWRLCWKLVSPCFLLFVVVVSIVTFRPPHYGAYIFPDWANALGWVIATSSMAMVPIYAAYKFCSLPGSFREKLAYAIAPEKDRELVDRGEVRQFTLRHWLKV
The depositor's hits bear a star; · = not tested or not shown. An excerpt weighted towards active compounds, which were near 1.5% of everything screened.

SMILES	MRP reversal	MRP1 act	DAT uptake mod
O=C(Nc1ccc2c(c1)OCO2)C(c1ccccc1)N1CCN(C(=O)c2ccco2)CC1 (centres undefined)	9	-1	-1.8
Cc1cc2nc3c(=O)n(C4CCCCC4)c(=O)[nH]c3nc2cc1N	·	-1	·
CCOC(=O)NC(NC(=S)Nc1ccc(OC)cc1)C(Cl)(Cl)Cl (centres undefined)	·	0	·
Cc1cc(NCc2ccco2)n2ncnc2n1	·	-1	·
COc1cc(C2Nc3cccc4cccc(c34)N2)ccc1OC(C)=O	·	-1	0.46
COc1ccc(-c2nnc(SC(C)C(=O)Nc3cccc(Cl)c3)o2)cc1 (centres undefined)	-2	5.8*	0.3
COc1cc(S(=O)(=O)n2nc(C)cc2C)c(OC)cc1Cl	6	-1	-0.72
CCOc1ccccc1-c1cc(-c2n[nH]c(=S)n2CC)c2ccccc2n1	·	-3	·
Cc1c2cnn(CC(=O)N3CCN(c4ncccn4)CC3)c(=O)c2c(C)n1Cc1ccc(F)cc1	1	2	·
COc1ccc(-c2csc(Nc3ncccc3C)n2)cc1OC	-2	1	1.6
COC(=O)C1=C(CCc2ccccc2)NC(=O)NC1c1ccc([N+](=O)[O-])cc1 (centres undefined)	·	·	1.9
CCN(CC)C(=O)COc1ccc(-c2nnc(N3CCCCC3)c3ccccc23)cc1	19	-1	2.2
Cc1ccc(NC(=O)NC(=O)CN2C(=O)NC3(CCc4ccccc43)C2=O)c(C)c1 (centres undefined)	0	0	2.5*
CCN(CC)c1nc(N)c([N+](=O)[O-])c(NCCO)n1	·	-1	·
Cc1cc(Cl)ccc1OCCCC(=O)N/N=C/c1cccc([N+](=O)[O-])c1	·	-1	·
COc1cc(CCCN2C(N)=NC[C@@H]2Cc2ccc(O)cc2)cc(OC)c1OC	·	·	0.35
CCOC(=O)c1c(-c2ccc(C)o2)csc1NC(=O)CSc1ncn[nH]1	3	6.8*	0.72
O=C(/C=C/c1ccccc1)NC(NC(=S)Nc1ccc(Cl)cc1)C(Cl)(Cl)Cl (centres undefined)	·	-5	-2.8*
Cc1ccc(C(=O)Nc2ccccc2C(=O)N2CCOCC2)cc1[N+](=O)[O-]	·	-1	·
CN(C)/C=N/c1c(C#N)cnn1-c1ncnc2sc(-c3ccccc3)cc12	-17	-4	3.2*
O=C(NCCCCc1ccccc1)C1CC(c2cc(C(F)(F)F)cc(C(F)(F)F)c2)=NO1 (centres undefined)	·	·	0.27
COCCn1c(N)c(NCc2ccccc2)c(=O)n(CC(=O)Nc2cc(C)ccc2C)c1=O	14	-4	2*
CCCCCCCCCCNC(=O)CCn1[nH]c(=O)c2ccccc2c1=O	2	·	-1.1
CCN(Cc1cc2cc(OC)ccc2[nH]c1=O)C(=O)Cc1ccc(OC)cc1	1	-2	-3.2*
COc1cccc(N=Cc2c[nH][nH]c2=O)c1	·	-4	-7.7*
SMILES	MRP reversal	MRP1 act	DAT uptake mod
COCc1nnc(NC(=O)CSc2ccccc2)s1	-15	-1	-2.6*
CCOc1ccccc1CN(Cc1ccco1)S(=O)(=O)c1ccc(-n2cnnn2)c(OC)c1	·	-2	0.88
COc1ccc(NC(=O)CSc2ccc3ccccc3c2)cc1S(=O)(=O)N1CCCCC1	·	0	·
COc1cc2c(cc1NC(=O)CSCC(=O)O)oc1ccccc12	-10	0	-0.075
CCC1=C(OC(=O)N(CC)CC)N2C(=O)OC(=NCc3ccccc3)[C@]2(C)[C@H]2C1=CC[C@H]1C(=O)N(CC(=O)OC)C(=O)[C@H]12	·	·	2.8
CC(Sc1nc2ccccc2s1)C(=O)Nc1nnc(C(C)C)s1 (centres undefined)	-2	-1	-0.83
CCCCOC(=O)C1=C(C)Nc2ncnn2C1c1cccc(OC)c1OC (centres undefined)	14	-1	-2.9*
Cc1c(O)c2c(=O)n(-c3ccccc3)c(-c3ccccc3)cc2oc1=O	·	-1	·
Cc1ccc(C)c(NC(=O)CSc2ccc(-c3ccco3)nn2)c1	·	0	·
Cc1[nH]n2c(=O)c3c(nc2c1-c1ccc(Cl)cc1)CCC3	-22	-3	-2.7*
COc1cccc(-c2nnc3sc(C4CCCCC4)nn23)c1	3	-3	-8.3*
COc1cccc(C2NC(=O)N(CCCC(=O)O)C(C)=C2C(=O)OCc2ccccc2)c1 (centres undefined)	·	·	0.04
CC(NC(=O)Nc1cccc([N+](=O)[O-])c1)(C(F)(F)F)C(F)(F)F	·	-7	-3*
CCOC(=O)c1snc(C(=O)NC2CCCCC2)c1N	15	1	-0.041
CCc1nc2sc3c(c2c(=O)n1N)CCC3	19	0	0.24
O=S(=O)(/N=C(/c1ccc(Cl)cc1)N1CCOCC1)c1ccc(Cl)cc1	·	0	2*
COc1ccc(NC(=S)NC(NC(=O)/C=C/c2ccccc2)C(Cl)(Cl)Cl)cc1 (centres undefined)	·	-2	-1.2
